The text below walks through data of PubChem BioAssay (NCI).

Among the test systems are NCI-H23 lung; NCI-H226 lung; NCI-H322M lung; HOP-62 NSCLC; NCI-H460 lung; HOP-92 NSCLC; NCI-H522 lung; 786-0 renal; COLO 205 colon; DU-145 prostate; MALME-3M melanoma; MDA-MB-231 breast; RXF 393 renal; SF-268 CNS; SF-295 CNS; SF-539 CNS; UACC-257 melanoma; M14 melanoma; K-562 leukemia.
Common to all, as to test: NCI-60 one-dose screen, 48 h (100 = growth as untreated, 0 = no growth, -100 = all killed)
What all share (conditions): 10 µM unless noted

This is part of a sample that, as a whole, favours compounds with a hit. Of some 83,000 tested, about 20% had one in any assay.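 Plates (96-well) were seeded with cells, treated with compound at one concentration, and incubated for 48 hours before percent growth was determined.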 Unmarked numbers belong to inactive results. The source made the active and inactive calls. The calls were made as follows: active = growth percent below 10; inactive = the rest.

For `COc1cc(/C=C\c2cc(OC)c(OC)c(OC)c2)cc(NC(=O)/C=C/c2cc(OC)c(OC)c(OC)c2)c1OC`, the growth in the experiment with NCI-H23 lung is 27.8%; with NCI-H226 lung, 66.6%; in the experiment on NCI-H322M lung it was 66.8%; in the experiment on HOP-62 NSCLC it was 63.7%; in the experiment on NCI-H460 lung, 55.7%; with HOP-92 NSCLC it was 45%. The growth with NCI-H522 lung was 23.3%; in the experiment with 786-0 renal, 51.6%; in the experiment on COLO 205 colon it was 38.2%; with DU-145 prostate it was 78%; with MALME-3M melanoma, 48.7%; with MDA-MB-231 breast it was 51.3%. In addition, the growth is 28.7% with RXF 393 renal; 72.6% in the experiment with SF-268 CNS; 32.6% in the experiment on SF-295 CNS; 56.4% in the experiment on SF-539 CNS; 68.4% in the experiment with UACC-257 melanoma; 37.9% in the experiment with M14 melanoma.

On to `COc1cc(/C=C\C(=O)O)ccc1OCc1ccccc1`, for which the growth in the experiment with NCI-H23 lung was 100%; in the experiment with NCI-H226 lung it was 80.2%; in the experiment on NCI-H322M lung it was 117%; in the experiment on HOP-62 NSCLC it was 99%; with NCI-H460 lung, 105%; in the experiment with HOP-92 NSCLC it was 86.1%. Also, the growth is 83.6% in the experiment with NCI-H522 lung; 109% in the experiment with 786-0 renal; 108% in the experiment with COLO 205 colon; 103% in the experiment with DU-145 prostate; 126% with K-562 leukemia; 102% with MALME-3M melanoma. Also, the growth in the experiment on MDA-MB-231 breast was 93.5%; in the experiment with RXF 393 renal, 103%; in the experiment with SF-268 CNS it was 94.8%; in the experiment with SF-295 CNS, 101%; in the experiment on SF-539 CNS it was 99.5%; in the experiment with UACC-257 melanoma, 91%. Besides, in the experiment on M14 melanoma, the growth was 109%.

With `C#CCNC(=O)c1cccc2c1cc(C)n2-c1nc2c(c(NCc3ccccc3)n1)CCCC2`, the growth in the experiment with NCI-H23 lung was -42.8% (active); in the experiment with NCI-H226 lung, -67.1% (active); with NCI-H322M lung, -4.53% (active); with HOP-62 NSCLC, -6.14% (active); in the experiment on NCI-H460 lung it was -30.8% (active); in the experiment with HOP-92 NSCLC, -61% (active). Moreover, the growth is -25.8% (active) in the experiment with NCI-H522 lung; -48.4% (active) with 786-0 renal; -46.4% (active) in the experiment with COLO 205 colon; 5.22% (active) in the experiment with DU-145 prostate; 6.56% (active) in the experiment with K-562 leukemia; -59% (active) in the experiment on MALME-3M melanoma. Moreover, the growth is -69.7% (active) in the experiment on MDA-MB-231 breast; -68.1% (active) with RXF 393 renal; -23.6% (active) in the experiment on SF-268 CNS; -68.2% (active) in the experiment on SF-295 CNS; -23.4% (active) with SF-539 CNS; -30.5% (active) in the experiment on UACC-257 melanoma. In addition, in the experiment on M14 melanoma, the growth is -39.2% (active).

`COc1ccc2c(c1)oc1c(C)c3c(c(C)c12)C(=O)N(N)C3=O`: the growth is 50.4% in the experiment with NCI-H23 lung; -11.6% (active) in the experiment on NCI-H226 lung; 32.3% in the experiment with NCI-H322M lung; 14.8% in the experiment with HOP-62 NSCLC; 8% (active) in the experiment on NCI-H460 lung; 29% in the experiment with HOP-92 NSCLC. In addition, the growth in the experiment with NCI-H522 lung was 49.5%; with 786-0 renal, -39.6% (active); in the experiment on COLO 205 colon it was 39.5%; in the experiment on DU-145 prostate it was 27.9%; with MALME-3M melanoma it was -5.47% (active); in the experiment on MDA-MB-231 breast, -4.83% (active). The growth was 28.5% with RXF 393 renal; 39.8% in the experiment with SF-268 CNS; 12% in the experiment on SF-295 CNS; -6.28% (active) in the experiment with SF-539 CNS; 40.5% in the experiment with UACC-257 melanoma; 13.9% with M14 melanoma.

On to `CC(c1ccccc1)C(C(=O)c1ccccc1)c1ccccc1` (centres undefined), for which the growth with NCI-H23 lung is 84.6%; in the experiment with NCI-H226 lung, 73.5%; in the experiment on NCI-H322M lung, 103%; in the experiment on HOP-62 NSCLC it was 44.8%; in the experiment on NCI-H460 lung, 88.3%; with HOP-92 NSCLC, 107%. Further, the growth in the experiment on NCI-H522 lung is 68.4%; in the experiment on 786-0 renal, 83.5%; in the experiment with COLO 205 colon it was 112%; in the experiment with DU-145 prostate, 105%; with MALME-3M melanoma, 109%; with MDA-MB-231 breast, 71.6%. Further, the growth with RXF 393 renal was 90.6%; in the experiment with SF-268 CNS it was 94.2%; in the experiment with SF-295 CNS it was 91.8%; with SF-539 CNS, 98.1%; with UACC-257 melanoma, 105%; with M14 melanoma, 89.7%.

As to `CNC(=O)c1cncc(Cn2nc(C)c(NC(=O)c3ccc(COc4ccc(C(F)(F)F)cc4C)cc3)c2C)c1`, the growth with NCI-H23 lung is 49.3%; in the experiment with NCI-H226 lung it was 58.1%; in the experiment with NCI-H322M lung, 88.8%; in the experiment on HOP-62 NSCLC it was 56.9%; with NCI-H460 lung, 62%; with HOP-92 NSCLC, 79.2%. In addition, the growth was 49.2% in the experiment with NCI-H522 lung; 68.8% with 786-0 renal; 66.9% with COLO 205 colon; 67% with DU-145 prostate; 37% with K-562 leukemia; 73.8% with MALME-3M melanoma. Besides, the growth in the experiment on MDA-MB-231 breast is 78.2%; in the experiment with RXF 393 renal, 83.7%; in the experiment with SF-268 CNS, 70.8%; in the experiment with SF-295 CNS, 40.4%; in the experiment on SF-539 CNS, 80.7%; in the experiment with UACC-257 melanoma, 18.4%. In the experiment on M14 melanoma, the growth is 73.3%.

`OC(c1cccc(C(F)(F)F)c1)c1cnccc1NC1CCCCC1` (centres undefined): the growth was 60.9% in the experiment with NCI-H23 lung; 82.9% in the experiment on NCI-H226 lung; 90.2% with NCI-H322M lung; 87.4% with HOP-62 NSCLC; 82.8% in the experiment with NCI-H460 lung; 45.4% in the experiment with HOP-92 NSCLC. In addition, the growth in the experiment on NCI-H522 lung was 82.4%; in the experiment with 786-0 renal, 73.7%; with DU-145 prostate, 85%; with MALME-3M melanoma, 83.2%; in the experiment with MDA-MB-231 breast, 66.1%; in the experiment with RXF 393 renal, 78.8%. In addition, the growth with SF-268 CNS was 89.6%; with SF-295 CNS it was 81%; in the experiment on SF-539 CNS, 91.7%; with UACC-257 melanoma, 87%; with M14 melanoma, 87.9%.

Regarding `Oc1cccc(CCc2ccc(Oc3cc(CCc4cccc(O)c4)cc(O)c3O)cc2)c1`, the growth with NCI-H23 lung is 89%; in the experiment on NCI-H226 lung, 84.4%; with NCI-H322M lung, 81.8%; in the experiment on HOP-62 NSCLC, 92.5%; in the experiment on NCI-H460 lung, 66.4%; with HOP-92 NSCLC, 53.5%. In addition, the growth was -8.62% (active) with NCI-H522 lung; 92.8% in the experiment on 786-0 renal; 88.8% in the experiment with DU-145 prostate; 110% with MALME-3M melanoma; 72.8% in the experiment with MDA-MB-231 breast; 81% in the experiment on RXF 393 renal. The growth with SF-268 CNS was 51.7%; with SF-295 CNS, 96.7%; in the experiment on SF-539 CNS, 73.9%; in the experiment with UACC-257 melanoma it was 95.6%; with M14 melanoma, 81.2%.

As to `C=C1C(=O)O[C@H]2[C@H]1CC/C(CNC(=O)/C=C/c1cccc(OC)c1)=C\CC[C@@]1(C)O[C@@H]21`, the growth was 64.4% in the experiment on NCI-H23 lung; 73.6% in the experiment on NCI-H226 lung; 72.6% in the experiment with NCI-H322M lung; 68.7% in the experiment with HOP-62 NSCLC; 76% in the experiment on NCI-H460 lung; -31.7% (active) in the experiment on HOP-92 NSCLC. In addition, the growth in the experiment on NCI-H522 lung is -69.4% (active); in the experiment with 786-0 renal, -59.2% (active); in the experiment with COLO 205 colon, -56.5% (active); with DU-145 prostate it was 13.2%; with K-562 leukemia it was 3.75% (active); in the experiment on MALME-3M melanoma, -45% (active). The growth in the experiment with MDA-MB-231 breast was 7.34% (active); in the experiment on RXF 393 renal it was -80.5% (active); in the experiment with SF-268 CNS it was 48.4%; with SF-295 CNS, 71.8%; in the experiment on SF-539 CNS, -70.5% (active); with UACC-257 melanoma it was -6.14% (active). The growth in the experiment on M14 melanoma was -36.8% (active).
